PubChem BioAssay
Calls of active or inactive are those of the source.

How the values were obtained:
[1] = biological target: Albumin (Bos taurus) (UniProt P02769); assay: bovine serum albumin binders on microarray, profiling panel, artefact control for SMM control protein annotation, biochemical, small-molecule microarray, Alexa647 label, 635/667 nm fluorescence (AID 1118); settings: BSA-A647 binding, fluorescence 635 nm, higher = more signal;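 further: score merges 667 nm emission intensity and signal-to-noise per printed compound spot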
Sequence of Albumin (Bos taurus) (P02769 whole entry, looked up): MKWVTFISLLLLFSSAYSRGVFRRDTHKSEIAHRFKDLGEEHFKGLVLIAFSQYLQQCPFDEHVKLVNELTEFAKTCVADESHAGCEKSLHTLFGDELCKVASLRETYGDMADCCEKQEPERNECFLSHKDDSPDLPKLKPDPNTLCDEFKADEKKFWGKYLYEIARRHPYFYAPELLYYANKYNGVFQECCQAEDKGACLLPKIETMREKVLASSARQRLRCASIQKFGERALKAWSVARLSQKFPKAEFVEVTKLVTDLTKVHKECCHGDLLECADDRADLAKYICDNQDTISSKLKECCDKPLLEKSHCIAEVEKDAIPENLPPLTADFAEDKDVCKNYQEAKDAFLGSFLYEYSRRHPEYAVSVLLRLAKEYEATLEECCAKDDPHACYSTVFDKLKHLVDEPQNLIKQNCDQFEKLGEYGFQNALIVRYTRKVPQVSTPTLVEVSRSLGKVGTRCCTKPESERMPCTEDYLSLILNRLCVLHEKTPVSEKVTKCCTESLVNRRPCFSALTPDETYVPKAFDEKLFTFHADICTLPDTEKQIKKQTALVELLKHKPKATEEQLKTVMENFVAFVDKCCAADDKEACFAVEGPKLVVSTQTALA

[2] = small-molecule microarray binders of probe aXIP, primary screen, biochemical, NeuroSMM set, 635/667 nm fluorescence (AID 1119); settings: higher = more signal, called active from +8 up or from −8 down;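 further: probe is the protein aXip251-270 applied at 1 µg/mL to compound-printed slides; binding of probe to printed compounds measured as 667 nm fluorescence plus signal to noise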
[3] = small-molecule binders of probe aNOTCH3, primary screen, biochemical, small-molecule microarray, 635/667 nm fluorescence (AID 1120); settings: higher = more signal;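 further: probe is a biotin-tagged antibody raised against NOTCH3 rather than NOTCH3 protein; score merges spot fluorescence near 667 nm with spot signal to noise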
[4] = small-molecule binders of probe aNOTCH2, primary screen, biochemical, small-molecule microarray, 635/667 nm fluorescence (AID 1121); settings: higher = more signal;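 further: score merges feature fluorescence read at 667 nm with its signal to noise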
[5] = biological target: Carbonic anhydrase 2 (Homo sapiens) (UniProt P00918); assay: CAII small-molecule binders, profiling panel, biochemical, small-molecule microarray, Alexa647-labelled CAII (AID 1122); settings: CAII-A647 binding fluorescence, higher = more signal
[6] = COS7 lysate on small-molecule microarray, probe aHis, 635 nm (AID 1123); settings: COS7 cell lysate, fluorescence, higher = more signal;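 further: z-score combines 667nm fluorescence intensity with signal-to-noise per printed compound spot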
[7] = compound binding in COS7 lysate, probe aLAP1, primary screen, cell lysate, small-molecule microarray (AID 1124); settings: probe aLAP1, fluorescence, higher = more signal;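 further: lysate comes from COS7 cells expressing LAP1 and is applied at 0.3 µg/mL; score merges spot fluorescence near 667 nm with signal-to-noise over triplicate slides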
[8] = tested on: Sam68 (KHDRBS1); assay: Sam68 small-molecule binders, primary screen, biochemical, small-molecule microarray, 635 nm fluorescence (AID 1125); settings: small-molecule microarray binding, higher = more signal;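 further: score merges 667 nm channel intensity with signal to noise over triplicate slides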
[9] = tested on: Chordin-like protein 2 (CHRDL2); assay: CHRDL2 small-molecule binders, primary screen, biochemical, small-molecule microarray, 635 nm fluorescence (AID 1126); settings: small-molecule microarray binding, fluorescence 635 nm; higher = more signal;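 further: printed compound slides probed with Chrdl2 protein at 4 µg/mL for 1 h at 4 C; score merges 667 nm emission intensity with signal to noise over three replicate slides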
[10] = biological target: Concanavalin-A (Canavalia ensiformis) (UniProt P02866); assay: ConA small-molecule binders, primary screen, artefact control for SMM control protein annotation, biochemical, small-molecule microarray, Alexa647 label, 635 nm (AID 1127); settings: ConA-A647 binding fluorescence, higher = more signal;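 further: z combines 667 nm emission intensity with signal-to-noise across three replicate slides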
Sequence of Concanavalin-A (Canavalia ensiformis) (P02866 whole entry, looked up): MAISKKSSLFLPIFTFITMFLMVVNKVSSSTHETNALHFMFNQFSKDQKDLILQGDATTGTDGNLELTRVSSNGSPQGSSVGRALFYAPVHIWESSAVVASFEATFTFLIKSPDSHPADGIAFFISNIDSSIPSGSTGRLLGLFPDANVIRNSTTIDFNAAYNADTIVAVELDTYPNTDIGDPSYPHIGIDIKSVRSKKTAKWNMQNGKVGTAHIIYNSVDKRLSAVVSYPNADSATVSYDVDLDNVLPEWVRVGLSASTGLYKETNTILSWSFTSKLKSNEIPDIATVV

[11] = anti-His antibody binders, primary screen, artefact control for SMM control protein annotation, biochemical, small-molecule microarray, 635 nm fluorescence (AID 1128); settings: anti-His Alexa647 antibody binding, higher = more signal;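 further: score merges feature fluorescence with signal-to-noise for each printed compound spot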
[12] = tested on: Human papillomavirus type 1a E7 protein (residues 1-88); assay: HPV1a E7 small-molecule binders, primary screen, biochemical, small-molecule microarray, residues 1-88, 635 nm (AID 1129); settings: small-molecule microarray binding, fluorescence 635 nm; higher = more signal
[13] = biological target: Focal adhesion kinase 1 (Homo sapiens) (UniProt Q05397); assay: small-molecule microarray binders of FAK, primary screen, biochemical, 635/667 nm fluorescence, BSA, DTT (AID 1130); settings: PTK2 binding, 635 nm fluorescence, higher = more signal;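 further: composite of spot emission at 667 nm and signal to noise over triplicate slides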
Sequence of Focal adhesion kinase 1 (Homo sapiens) (Q05397 whole entry, looked up): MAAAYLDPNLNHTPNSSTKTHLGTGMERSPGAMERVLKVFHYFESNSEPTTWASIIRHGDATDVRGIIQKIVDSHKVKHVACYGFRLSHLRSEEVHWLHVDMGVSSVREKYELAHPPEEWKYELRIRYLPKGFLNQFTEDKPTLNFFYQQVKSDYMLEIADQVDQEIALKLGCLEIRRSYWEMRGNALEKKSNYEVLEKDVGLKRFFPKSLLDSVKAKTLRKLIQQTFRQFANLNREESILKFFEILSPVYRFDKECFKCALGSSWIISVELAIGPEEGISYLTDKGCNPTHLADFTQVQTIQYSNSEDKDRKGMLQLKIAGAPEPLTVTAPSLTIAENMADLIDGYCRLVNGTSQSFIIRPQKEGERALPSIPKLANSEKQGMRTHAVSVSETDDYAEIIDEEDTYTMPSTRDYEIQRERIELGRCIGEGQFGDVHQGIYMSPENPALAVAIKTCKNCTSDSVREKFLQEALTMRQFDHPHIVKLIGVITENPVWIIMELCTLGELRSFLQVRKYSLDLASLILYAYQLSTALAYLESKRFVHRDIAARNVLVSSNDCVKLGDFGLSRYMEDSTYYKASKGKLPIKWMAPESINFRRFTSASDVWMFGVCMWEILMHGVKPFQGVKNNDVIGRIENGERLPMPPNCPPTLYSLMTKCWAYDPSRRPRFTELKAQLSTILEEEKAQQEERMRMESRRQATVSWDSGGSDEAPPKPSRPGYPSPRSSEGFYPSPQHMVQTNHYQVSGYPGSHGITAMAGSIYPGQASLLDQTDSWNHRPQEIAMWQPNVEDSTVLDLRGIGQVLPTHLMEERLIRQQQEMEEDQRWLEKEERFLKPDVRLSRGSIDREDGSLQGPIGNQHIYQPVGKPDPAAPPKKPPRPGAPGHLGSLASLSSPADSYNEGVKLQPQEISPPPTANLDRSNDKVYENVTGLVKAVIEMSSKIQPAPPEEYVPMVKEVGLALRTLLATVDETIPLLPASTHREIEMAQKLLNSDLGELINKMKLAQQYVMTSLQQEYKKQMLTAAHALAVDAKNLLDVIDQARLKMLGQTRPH

[14] = tested on: Fibrinogen (Alexa647-labelled); assay: fibrinogen binders on compound microarrays, profiling panel, artefact control for SMM control-protein annotation, biochemical, small-molecule microarray, 635/667 nm fluorescence (AID 1131); settings: fibrinogen-A647 binding fluorescence, higher = more signal;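 further: z-score merges 667 nm fluorescence with per-spot signal-to-noise over triplicate slides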
[15] = biological target: Follistatin (Homo sapiens) (UniProt P19883); assay: follistatin binders on small-molecule microarrays, primary screen, biochemical, small-molecule microarray, 635/667 nm fluorescence (AID 1132); settings: FST binding, 635 nm fluorescence, higher = more signal
Sequence of Follistatin (Homo sapiens) (P19883 whole entry, looked up): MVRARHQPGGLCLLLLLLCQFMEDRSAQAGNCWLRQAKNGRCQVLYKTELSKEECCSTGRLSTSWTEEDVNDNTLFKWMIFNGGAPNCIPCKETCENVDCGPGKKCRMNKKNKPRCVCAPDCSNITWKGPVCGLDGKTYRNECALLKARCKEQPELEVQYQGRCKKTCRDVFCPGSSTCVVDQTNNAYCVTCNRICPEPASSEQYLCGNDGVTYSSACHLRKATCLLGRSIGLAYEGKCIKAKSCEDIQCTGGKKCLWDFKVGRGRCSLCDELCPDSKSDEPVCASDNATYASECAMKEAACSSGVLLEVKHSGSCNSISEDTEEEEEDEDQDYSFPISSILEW

[16] = biological target: Fibroblast growth factor 2 (Homo sapiens) (UniProt P09038); assay: FGF2 binders on small-molecule microarrays, primary screen, biochemical, small-molecule microarray, 635/667 nm fluorescence (AID 1133); settings: small-molecule microarray binding, FGF2, fluorescence 635/667; higher = more signal
Sequence of Fibroblast growth factor 2 (Homo sapiens) (P09038 whole entry, looked up): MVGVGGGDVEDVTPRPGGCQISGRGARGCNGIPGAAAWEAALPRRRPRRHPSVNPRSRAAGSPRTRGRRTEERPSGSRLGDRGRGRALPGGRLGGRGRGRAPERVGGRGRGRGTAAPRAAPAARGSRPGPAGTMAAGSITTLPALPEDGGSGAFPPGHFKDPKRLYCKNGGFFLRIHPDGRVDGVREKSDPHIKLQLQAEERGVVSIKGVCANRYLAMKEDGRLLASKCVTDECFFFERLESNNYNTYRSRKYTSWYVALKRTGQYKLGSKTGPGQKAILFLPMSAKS

[17] = mitochondrial membrane potential change in A549 cells, profiling panel, cell-based, JC-1 fluorescence, basal, 24 h, 100 nL (AID 1138); settings: higher = more signal;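 further: A549 lung adenocarcinoma cells under basal conditions with no added stimulus; test concentration not given here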
[18] = tested on: Lefty1; assay: Lefty1 binders on small-molecule microarrays, primary screen, biochemical, small-molecule microarray, 635/667 nm fluorescence (AID 1139); settings: small-molecule microarray binding, fluorescence 635/667; higher = more signal
[19] = tested on: wheat germ agglutinin (Triticum aestivum), Alexa647-labelled; assay: wheat germ agglutinin binders on compound microarrays, profiling panel, artefact control for SMM control-protein annotation, biochemical, small-molecule microarray, 635/667 nm fluorescence (AID 1140); settings: WGA-A647 binding, 635 nm fluorescence, higher = more signal;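 further: score merges 667 nm feature emission with signal to noise over triplicate slides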
[20] = biological target: Luciferin 4-monooxygenase (Photinus pyralis) (UniProt P08659); assay: firefly luciferase enzyme inhibitors, primary screen, biochemical, luminescence, purified enzyme, 2006 set (AID 1141); settings: SteadyGlo luminescence, 30 min, higher = more signal, called active from +8 up or from −8 down;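 further: cell-free assay with purified firefly luciferase at 100 ng per well in PBS; test concentration not given here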
Sequence of Luciferin 4-monooxygenase (Photinus pyralis) (P08659 whole entry, looked up): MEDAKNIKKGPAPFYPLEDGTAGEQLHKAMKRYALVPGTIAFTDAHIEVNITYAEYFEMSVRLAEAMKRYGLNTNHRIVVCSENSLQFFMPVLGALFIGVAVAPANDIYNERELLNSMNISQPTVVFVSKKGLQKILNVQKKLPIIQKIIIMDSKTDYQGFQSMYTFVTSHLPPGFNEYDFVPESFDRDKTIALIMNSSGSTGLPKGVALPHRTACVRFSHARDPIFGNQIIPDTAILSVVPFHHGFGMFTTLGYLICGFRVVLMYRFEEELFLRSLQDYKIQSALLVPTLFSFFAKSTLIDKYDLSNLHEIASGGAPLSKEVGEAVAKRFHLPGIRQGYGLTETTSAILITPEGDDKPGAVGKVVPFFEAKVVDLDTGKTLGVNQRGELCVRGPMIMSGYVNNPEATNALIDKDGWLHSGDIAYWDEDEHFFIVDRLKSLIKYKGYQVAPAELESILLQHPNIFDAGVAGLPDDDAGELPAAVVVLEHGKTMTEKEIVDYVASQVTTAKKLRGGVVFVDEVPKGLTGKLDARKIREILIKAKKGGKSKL

Compound	composite z-score [1]	composite Z-score [2]	composite z-score [3]	composite z-score [4]	composite z-score [5]	composite z-score [6]	composite z-score [7]	composite z-score [8]	composite z-score [9]	composite z-score [10]	composite z-score [11]	composite z-score [12]	composite z-score [13]	composite z-score [14]	composite z-score [15]	composite z-score [16]	z-score [17]	composite z-score [18]	composite z-score [19]	z-score [20]
CC(=CC1CCCCC1)[C@@H](NC(=O)c1cccnc1)c1ccc(-c2ccccc2)cc1	0.513	-0.8 (inactive)	-0.118	-0.0665	0.0804	1.24	-0.264	-0.649	-0.531	0.132	0.219	0.242	-0.0341	0.0017	-0.0317	-0.741	-0.637	-0.496	0.495	0.722 (inactive)
OB1C=CCC(CCc2ccccc2)O1 (stereo not given)	-0.923	-0.601 (inactive)	-0.191	-0.153	-0.498	-0.622	-0.803	-1.31	0.317	-1.34	-0.837	-0.692	-0.153	-0.894	0.0417	0.712	1.13	-0.732	-0.477	-1.83 (inactive)
NC(=O)NCC#Cc1ccc2c(c1)[C@]1(C(=O)N2)[C@H](C(=O)O)[C@H]2C(=O)O[C@H](c3ccccc3)[C@H](c3ccccc3)N2[C@@H]1c1ccc(O)cc1	0.424	0.116 (inactive)	0.207	0.314	0.205	0.361	-0.464	0.102	0.265	0.888	0.0795	0.0885	0.06	0.972	1.31	0.153	-1.01	0.654	0.642	-1.5 (inactive)
CCOC(=O)C[C@H]1[C@H](OC(=O)c2ccc(-c3ccccc3)cc2)[C@@H](NC(=O)c2ccccc2)c2cc(OCCCO)ccc2N1C(=O)Cc1ccc(OC)cc1	0.372	-0.316 (inactive)	-0.0077	-0.0664	-0.0275	0.368	0.311	-0.254	-0.399	-0.769	-0.913	-0.509	-0.355	-0.264	-0.434	0.1	1.45	-0.336	-0.126	-0.938 (inactive)
NC(=O)N1C(=O)C2C(C1=O)C1C=C(CCCO)C2C(C2CC2)N1Cc1cc2c(cc1Br)OCO2 (stereo not given)	0.277	0.0861 (inactive)	0.0242	-0.112	0.877	0.872	-0.0694	-0.989	-0.667	-0.0295	1.06	-1.06	0.164	0.928	0.246	-0.407	0.158	0.969	0.847	-1.13 (inactive)
O=C1OCCC=C[C@H]2OC34C=CCN(Cn5nnc6ccccc65)C(=O)[C@H]3N(CCO)C(=O)[C@@H]4C12 (stereo not given in full)	0.995	0.6 (inactive)	-0.475	-0.227	0.866	-0.403	-0.38	-0.75	-1.75	-1.75	-0.459	-0.566	-0.225	-0.934	-0.851	-1.3	-0.758	-1.31	0.522	0.612 (inactive)
[N-]=[N+]=NCc1ccccc1C[C@@]1(C(=O)NCC(O)CO)N=C(c2ccc(OCCCO)cc2)O[C@@H]1c1ccccc1 (stereo not given in full)	0.992	-0.191 (inactive)	-0.0077	0.0996	0.432	2.82	-0.177	0.331	-0.247	-1.11	1.86	0.0034	-0.225	-0.513	0.602	-0.287	0.663	-1.7	0.276	-1.69 (inactive)
O=C(CS)NCCCCCNC(=O)[C@@H]1C[C@@H]2C(=O)NCC(=O)N2[C@@H]1c1ccc(O)cc1	-0.911	2 (inactive)	-0.189	-0.213	0.552	0.559	0.144	0.692	0.616	0.53	1.79	0.443	0.393	-0.135	1.18	1.24	-0.977	0.269	-0.855	-1.24 (inactive)
COCCOC(=O)N1C(=O)[C@@]2(c3ccccc31)[C@H](C(N)=O)[C@H]1C(=O)O[C@H](c3ccccc3)[C@H](c3ccccc3)N1[C@@H]2c1ccc(O)cc1	0.737	0.573 (inactive)	-0.162	-0.104	0.54	2.37	0.325	0.371	-0.169	0.237	0.142	1.04	0.386	-0.649	0.412	-0.488	0.381	0.429	0.839	-1.65 (inactive)
C=CCC(OC(C)=O)[C@@H]1[C@@H](N(Cc2ccc(-c3cccc(C(F)(F)F)c3)o2)C(=O)Cc2ccc(OC)cc2)c2cc(OCCCO)ccc2N1C(=O)c1ccc2ccccc2c1 (stereo not given in full)	0.268	-0.616 (inactive)	0.0423	-0.131	0.228	1.14	-0.0744	-0.651	-0.0916	-0.471	-0.448	-0.811	-0.198	-1	0.776	-0.522	-0.322	0.199	-0.145	0.535 (inactive)
O=C(NC1CC1)[C@@H]1c2ccccc2C(=O)N(C2Cc3ccccc3C2)[C@H]1c1ccc(CO)cc1	0.378	-0.358 (inactive)	-0.0166	0.0386	0.608	1.41	0.237	1.24	0.847	0.918	2.65	1.18	0.167	-0.677	1.29	0.988	1.64	0.294	0.0895	0.659 (inactive)
